According to the supplement of paper PMC10849652:
The full data set covers some 8,800 targets. This sample favours those with a hit. About 0.5% of all pairs of compound and target were hits. Unmarked numbers belong to inactive results.

Experiments:
Test in all cases: log2 fold change, soluble protein after heating vs DMSO (PISA); higher = thermal stabilisation; K562 lysate, 10 uM; active = over 0.2 and 3.5 SD of the protein, either way, in both replicates (recomputed)
nilotinib = compound: Cc1cn(-c2cc(NC(=O)c3ccc(C)c(Nc4nccc(-c5cccnc5)n4)c3)cc(C(F)(F)F)c2)cn1 [nilotinib]
Procedure, shortened: (§1)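 K562 pellets were dounce-homogenised in PBS pH 7.4 containing 1 mM MgCl2, and the crude extract, at 1 mg/mL protein, was exposed to 10 μM compound for 30 min. Aliquots were heated for 3 min across 48°C-58°C, pooled, brought to 0.5% NP-40 at 4°C and spun at 21,000xg for 90 min, with the supernatant taken as soluble protein. TMTpro 16plex LC-MS/MS with equalised channel sums quantified that protein. Values are log-two fold changes in thermal stability relative to solvent controls, taken from duplicates.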

[1] = compound: Cc1nc(Nc2n[nH]c3c2CN(C(=O)N[C@H](CN(C)C)c2ccccc2)C3(C)C)c2sccc2n1
Procedure, shortened: as §1

dasatinib = compound: Cc1nc(Nc2ncc(C(=O)Nc3c(C)cccc3Cl)s2)cc(N2CCN(CCO)CC2)n1 [dasatinib]
Procedure, shortened: as §1

[2] = compound: Cc1ncc(-c2ccnc(Nc3ccc(S(C)(=O)=O)cc3)n2)n1C(C)C
Procedure, shortened: as §1

[3] = compound: Cn1cc(-c2ccc3c(c2)CCN3C(=O)Cc2cccc(C(F)(F)F)c2)c2c(N)ncnc21
Procedure, shortened: as §1

quisinostat = compound: Cn1cc(CNCC2CCN(c3ncc(C(=O)NO)cn3)CC2)c2ccccc21 [quisinostat]
Procedure, shortened: as §1

tipifarnib = compound: Cn1cncc1[C@@](N)(c1ccc(Cl)cc1)c1ccc2c(c1)c(-c1cccc(Cl)c1)cc(=O)n2C [tipifarnib]
Procedure, shortened: as §1

[4] = compound: NC(=O)Nc1cc(-c2cccc(F)c2)sc1C(=O)N[C@H]1CCCNC1
Procedure, shortened: as §1

[5] = compound: NC(=O)c1cnc(N[C@@H]2CCCC[C@@H]2N)nc1Nc1cccc(-n2nccn2)c1
Procedure, shortened: as §1

[6] = compound: NC1(c2ccc(-c3nc4ccn5c(=O)[nH]nc5c4cc3-c3ccccc3)cc2)CCC1
Procedure, shortened: as §1

[7] = compound: NCC(=O)Nc1ccc(-n2nc(C(F)(F)F)cc2-c2ccc3c(ccc4ccccc43)c2)cc1
Procedure, shortened: as §1

vorinostat = compound: O=C(CCCCCCC(=O)Nc1ccccc1)NO [vorinostat]
Procedure, shortened: as §1

silmitasertib = compound: O=C(O)c1ccc2c(c1)nc(Nc1cccc(Cl)c1)c1ccncc12 [silmitasertib]
Procedure, shortened: as §1

[8] = compound: O=C1NC(=O)C(c2cnc3ccccn23)=C1c1cn2c3c(cc(F)cc13)CN(C(=O)N1CCCCC1)CC2
Procedure, shortened: as §1

entospletinib = compound: c1cn2cc(-c3ccc4cn[nH]c4c3)nc(Nc3ccc(N4CCOCC4)cc3)c2n1 [entospletinib]
Procedure, shortened: as §1

Chain of UniProt P49281 (P49281 whole entry, looked up): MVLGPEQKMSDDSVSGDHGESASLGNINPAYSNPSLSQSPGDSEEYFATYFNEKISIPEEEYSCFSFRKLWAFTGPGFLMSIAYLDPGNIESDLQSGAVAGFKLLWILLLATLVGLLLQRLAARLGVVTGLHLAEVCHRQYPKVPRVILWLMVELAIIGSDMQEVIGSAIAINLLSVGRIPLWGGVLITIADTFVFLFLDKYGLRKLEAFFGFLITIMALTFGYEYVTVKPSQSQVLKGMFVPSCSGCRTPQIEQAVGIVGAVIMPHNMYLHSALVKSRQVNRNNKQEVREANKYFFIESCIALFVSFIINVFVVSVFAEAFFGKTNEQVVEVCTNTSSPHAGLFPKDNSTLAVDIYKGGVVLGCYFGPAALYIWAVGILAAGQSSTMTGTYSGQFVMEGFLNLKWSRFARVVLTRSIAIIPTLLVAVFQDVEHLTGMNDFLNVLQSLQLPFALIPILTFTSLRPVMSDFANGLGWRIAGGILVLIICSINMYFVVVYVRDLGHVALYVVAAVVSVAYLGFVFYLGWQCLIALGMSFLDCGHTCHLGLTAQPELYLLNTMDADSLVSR
Chain of UniProt Q7L8J4 (Q7L8J4 whole entry, looked up): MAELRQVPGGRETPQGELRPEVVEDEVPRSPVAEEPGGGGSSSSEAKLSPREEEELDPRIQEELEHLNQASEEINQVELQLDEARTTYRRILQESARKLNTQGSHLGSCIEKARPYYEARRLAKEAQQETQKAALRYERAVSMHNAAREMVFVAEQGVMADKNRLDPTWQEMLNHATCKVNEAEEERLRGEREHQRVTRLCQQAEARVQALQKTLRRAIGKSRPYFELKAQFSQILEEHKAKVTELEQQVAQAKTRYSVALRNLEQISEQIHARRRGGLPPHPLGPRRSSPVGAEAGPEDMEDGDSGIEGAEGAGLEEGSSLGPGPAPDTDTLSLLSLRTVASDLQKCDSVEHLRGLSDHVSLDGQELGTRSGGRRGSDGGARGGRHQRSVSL
Chain of UniProt Q15544 (Q15544 whole entry, looked up): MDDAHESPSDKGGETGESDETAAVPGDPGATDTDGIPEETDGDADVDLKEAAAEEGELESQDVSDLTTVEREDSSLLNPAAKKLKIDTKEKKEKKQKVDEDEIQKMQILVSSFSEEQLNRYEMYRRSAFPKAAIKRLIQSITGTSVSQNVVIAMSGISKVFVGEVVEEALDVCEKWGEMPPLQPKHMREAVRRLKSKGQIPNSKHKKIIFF
Chain of UniProt Q9HBM1 (Q9HBM1 whole entry, looked up): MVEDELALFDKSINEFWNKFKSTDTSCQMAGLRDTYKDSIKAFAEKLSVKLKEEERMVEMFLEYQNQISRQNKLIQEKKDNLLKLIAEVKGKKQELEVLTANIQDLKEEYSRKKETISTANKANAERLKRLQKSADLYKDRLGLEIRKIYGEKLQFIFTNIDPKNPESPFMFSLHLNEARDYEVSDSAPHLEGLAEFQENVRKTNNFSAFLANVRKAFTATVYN
Chain of UniProt Q13043 (Q13043 whole entry, looked up): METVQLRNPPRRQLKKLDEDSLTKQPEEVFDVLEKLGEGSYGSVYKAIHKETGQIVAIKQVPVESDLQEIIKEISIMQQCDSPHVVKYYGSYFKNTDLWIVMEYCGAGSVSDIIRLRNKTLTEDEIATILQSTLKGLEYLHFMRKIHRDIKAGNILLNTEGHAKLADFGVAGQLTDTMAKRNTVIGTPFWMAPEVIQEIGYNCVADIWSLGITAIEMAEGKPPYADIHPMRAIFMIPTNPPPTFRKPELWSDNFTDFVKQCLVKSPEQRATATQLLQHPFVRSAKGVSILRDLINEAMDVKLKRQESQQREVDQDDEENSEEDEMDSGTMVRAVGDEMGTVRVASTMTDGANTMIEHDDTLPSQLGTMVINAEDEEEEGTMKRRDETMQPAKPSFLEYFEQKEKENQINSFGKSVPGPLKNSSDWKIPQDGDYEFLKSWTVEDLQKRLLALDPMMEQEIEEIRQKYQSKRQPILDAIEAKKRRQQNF
Chain of UniProt Q01130 (Q01130 whole entry, looked up): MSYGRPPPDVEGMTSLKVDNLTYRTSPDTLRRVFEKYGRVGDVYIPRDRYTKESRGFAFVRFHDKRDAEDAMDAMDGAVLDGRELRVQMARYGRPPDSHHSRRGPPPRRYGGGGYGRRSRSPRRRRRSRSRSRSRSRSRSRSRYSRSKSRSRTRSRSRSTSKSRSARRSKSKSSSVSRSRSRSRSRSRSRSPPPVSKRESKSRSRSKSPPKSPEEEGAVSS
Chain of UniProt Q9Y3B4 (Q9Y3B4 whole entry, looked up): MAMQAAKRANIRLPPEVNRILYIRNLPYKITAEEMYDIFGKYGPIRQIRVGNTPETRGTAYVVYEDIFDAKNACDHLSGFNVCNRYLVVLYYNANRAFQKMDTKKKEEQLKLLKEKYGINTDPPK
Chain of UniProt Q16629 (Q16629 whole entry, looked up): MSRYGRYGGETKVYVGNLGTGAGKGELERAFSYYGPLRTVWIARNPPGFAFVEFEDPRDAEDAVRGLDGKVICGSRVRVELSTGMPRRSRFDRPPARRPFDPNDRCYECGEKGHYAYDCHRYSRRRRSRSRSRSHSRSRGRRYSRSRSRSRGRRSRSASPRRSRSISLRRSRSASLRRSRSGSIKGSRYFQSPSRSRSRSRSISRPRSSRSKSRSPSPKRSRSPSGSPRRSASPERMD
Chain of UniProt O94768 (O94768 whole entry, looked up): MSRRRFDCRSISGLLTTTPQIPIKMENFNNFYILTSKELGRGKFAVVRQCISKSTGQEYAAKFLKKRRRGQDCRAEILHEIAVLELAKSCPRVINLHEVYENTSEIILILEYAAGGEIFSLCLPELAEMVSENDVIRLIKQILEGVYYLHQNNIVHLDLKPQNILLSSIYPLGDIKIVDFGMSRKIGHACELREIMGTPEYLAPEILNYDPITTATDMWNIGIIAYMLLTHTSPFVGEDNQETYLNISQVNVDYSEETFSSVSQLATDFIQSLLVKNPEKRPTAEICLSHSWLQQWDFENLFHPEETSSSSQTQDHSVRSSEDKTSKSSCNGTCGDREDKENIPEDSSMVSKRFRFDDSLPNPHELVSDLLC
Chain of UniProt Q6PML9 (Q6PML9 whole entry, looked up): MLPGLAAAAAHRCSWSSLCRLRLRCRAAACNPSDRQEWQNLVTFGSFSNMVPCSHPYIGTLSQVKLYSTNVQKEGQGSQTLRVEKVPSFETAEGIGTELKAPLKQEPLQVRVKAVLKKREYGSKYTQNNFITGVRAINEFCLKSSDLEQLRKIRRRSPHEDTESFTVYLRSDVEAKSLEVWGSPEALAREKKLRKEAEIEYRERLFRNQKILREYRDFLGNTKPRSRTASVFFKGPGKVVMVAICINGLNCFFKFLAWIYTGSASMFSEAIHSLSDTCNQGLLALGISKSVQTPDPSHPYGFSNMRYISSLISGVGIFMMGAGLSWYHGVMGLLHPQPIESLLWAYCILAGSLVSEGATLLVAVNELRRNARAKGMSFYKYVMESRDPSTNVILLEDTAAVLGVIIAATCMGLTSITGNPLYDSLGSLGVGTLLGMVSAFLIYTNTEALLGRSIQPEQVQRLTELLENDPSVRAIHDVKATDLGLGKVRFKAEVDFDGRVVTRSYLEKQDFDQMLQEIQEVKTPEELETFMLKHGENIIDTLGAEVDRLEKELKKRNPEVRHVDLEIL
Chain of UniProt Q8NHG7 (Q8NHG7 whole entry, looked up): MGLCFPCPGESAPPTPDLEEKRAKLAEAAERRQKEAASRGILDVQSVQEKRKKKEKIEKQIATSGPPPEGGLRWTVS
Chain of UniProt O95391 (O95391 whole entry, looked up): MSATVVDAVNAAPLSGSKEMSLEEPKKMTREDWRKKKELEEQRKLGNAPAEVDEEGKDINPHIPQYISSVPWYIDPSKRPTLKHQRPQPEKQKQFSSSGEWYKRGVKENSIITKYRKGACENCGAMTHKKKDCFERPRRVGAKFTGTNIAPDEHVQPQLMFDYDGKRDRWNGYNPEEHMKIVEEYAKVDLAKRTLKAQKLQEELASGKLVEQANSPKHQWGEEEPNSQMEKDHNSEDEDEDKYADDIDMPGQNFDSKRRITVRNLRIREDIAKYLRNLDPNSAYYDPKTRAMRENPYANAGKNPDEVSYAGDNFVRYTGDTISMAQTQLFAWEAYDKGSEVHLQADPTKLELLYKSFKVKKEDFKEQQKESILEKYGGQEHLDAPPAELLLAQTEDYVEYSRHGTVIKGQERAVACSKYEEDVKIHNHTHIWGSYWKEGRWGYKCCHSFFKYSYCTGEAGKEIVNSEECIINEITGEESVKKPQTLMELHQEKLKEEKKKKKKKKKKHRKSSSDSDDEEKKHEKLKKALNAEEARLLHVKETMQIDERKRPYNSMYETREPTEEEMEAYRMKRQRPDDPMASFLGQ
Chain of UniProt P49675 (P49675 whole entry, looked up): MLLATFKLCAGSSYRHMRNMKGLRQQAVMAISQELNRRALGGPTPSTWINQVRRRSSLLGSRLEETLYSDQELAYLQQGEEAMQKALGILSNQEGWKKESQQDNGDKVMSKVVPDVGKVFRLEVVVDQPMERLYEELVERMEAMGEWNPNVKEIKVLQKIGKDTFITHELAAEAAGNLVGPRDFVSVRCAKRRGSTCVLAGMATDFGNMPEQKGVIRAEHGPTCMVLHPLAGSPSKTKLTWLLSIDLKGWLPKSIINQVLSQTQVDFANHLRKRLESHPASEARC
Chain of UniProt Q13487 (Q13487 whole entry, looked up): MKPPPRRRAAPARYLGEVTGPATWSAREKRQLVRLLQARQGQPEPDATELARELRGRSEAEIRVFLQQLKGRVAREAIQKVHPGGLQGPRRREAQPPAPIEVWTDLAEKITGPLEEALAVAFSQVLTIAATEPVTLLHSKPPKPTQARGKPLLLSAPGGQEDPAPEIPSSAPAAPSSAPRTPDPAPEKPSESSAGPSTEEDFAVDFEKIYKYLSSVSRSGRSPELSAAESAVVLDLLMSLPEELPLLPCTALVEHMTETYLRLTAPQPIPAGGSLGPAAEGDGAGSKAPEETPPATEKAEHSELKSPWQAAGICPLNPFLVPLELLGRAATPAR

Target | log2 fold change (nilotinib) | log2 fold change [1] | log2 fold change (dasatinib) | log2 fold change [2] | log2 fold change [3] | log2 fold change (quisinostat) | log2 fold change (tipifarnib) | log2 fold change [4] | log2 fold change [5] | log2 fold change [6] | log2 fold change [7] | log2 fold change (vorinostat) | log2 fold change (silmitasertib) | log2 fold change [8] | log2 fold change (entospletinib)
STK4 (UniProt Q13043) | -0.077 | 0.343 | 0.214 | 0.177 | 0.282 | -0.105 | -0.047 | 0.585 (active) | 0.134 | -0.016 | 0.054 | -0.134 | 0.024 | 0.041 | 0.047
TAF11 (UniProt Q15544) | 0.05 | -0.049 | -0.142 | -0.034 | -0.051 | -0.085 | 0.057 | 0.046 | -0.03 |  | -0.005 |  |  | 0.05 | -0.073
SF3B6 (UniProt Q9Y3B4) | 0.045 | 0.013 | -0.036 | -0.028 | -0.038 | 0.016 | 0.021 | 0 | -0.054 | -0.03 | 0.018 | -0.273 (active) | 0.026 | 0.007 | -0.015
STK17B (UniProt O94768) | -0.006 | -0.022 | -0.063 | -0.197 | 0.065 | -0.255 | -0.08 | 0.634 |  | -0.021 |  | -0.221 | 0.807 (active) | 0.052 | 
SNCA (UniProt P37840) | 0.148 | 0.075 | 0.128 | -0.032 | 0.019 | -0.031 | 0.159 | -0.112 | -0.049 | 0 | 0.069 | 0.161 | -0.235 | -0.023 | -0.126
SVIP (UniProt Q8NHG7) | -0.006 | 0 | -0.066 | 0.089 | -0.013 | 0.034 | 0.004 | -0.095 | -0.012 | -0.004 | 0.023 | 0.171 | -0.041 | -0.013 | -0.012
SLC30A9 (UniProt Q6PML9) | -0.026 | 0.013 | -0.035 | -0.049 | 0.055 | 0.041 | 0.14 | -0.044 | -0.026 | -0.008 | -0.109 | 0.071 | -0.058 | 0.004 | -0.027
SLC38A10 (UniProt Q9HBR0) | 0.072 | -0.073 | -0.009 | 0.05 | -0.031 | -0.013 | 0.047 | -0.039 | 0.01 | 0.023 | -0.034 | 0.044 | -0.013 | 0.08 | 0.024
STAR (UniProt P49675) | 0.037 | -0.092 | 0.046 | -0.019 | 0.011 | -0.041 | 0.203 | -0.135 |  | -0.146 | 0.002 | -0.044 | -0.028 | -0.031 | -0.103
SMARCA4 isoform 4 (UniProt P51532) | -0.244 | -0.219 | -0.037 | 0.037 | 0.035 | -0.081 | 0.239 | 0.16 | -0.042 | 0.05 |  | 0.166 | -0.198 | 0.119 | -0.083
SPC25 (UniProt Q9HBM1) | 0.042 | -0.02 | 0.002 | 0.03 | 0.046 | -0.019 | 0 | -0.01 | 0.002 | 0 | 0.026 | -0.266 (active) | 0 | 0.016 | -0.004
SRSF7 (UniProt Q16629) | -0.006 | -0.053 | 0.011 | -0.056 | -0.006 | 0.047 | 0.016 | -0.088 | 0.019 | 0.034 | 0.02 | 0.134 | -0.052 | -0.014 | -0.013
SH3BP5L (UniProt Q7L8J4) | -0.056 | 0.037 | -0.023 | 0.04 | -0.025 | 0.007 | -0.01 | 0.007 | 0.013 | -0.033 | -0.003 | -0.025 | -0.068 | 0.051 | 0.009
SNAPC2 (UniProt Q13487) | 0.066 | 0 | -0.24 | -0.067 | -0.122 | -0.021 | -0.106 | 0.029 |  | 0 |  | -0.631 (active) | -0.122 | -0.086 | 
SLC11A2 isoform 3 (UniProt P49281) | -0.099 | -0.108 | 0.07 | 0.03 | -0.048 | -0.112 | -0.089 | 0.055 | -0.042 | 0.111 | -0.011 | 0 | -0.047 | 0.013 | -0.054
SRSF2 (UniProt Q01130) | -0.038 | 0 | -0.003 | -0.029 | 0.033 | -0.056 | 0.01 | 0.002 | -0.008 | -0.01 | 0.023 | 0.087 | -0.017 | -0.043 | -0.055
SMARCA4 (UniProt P51532) | -0.002 | 0.023 | -0.042 | -0.019 | 0.004 | -0.029 | -0.018 | 0.043 | 0.004 | -0.024 | 0.015 | -0.246 (active) | 0.021 | -0.028 | -0.008
SLU7 (UniProt O95391) | -0.052 | 0.045 | -0.025 | 0.047 | 0.013 | 0.244 | -0.029 | 0.086 |  | 0.016 | 0.208 | 0.012 | -0.037 | 0.046 | -0.024
